Test results from PubChem BioAssay (EPA / NIEHS).
Activity calls are given as the source filed them. Rule for the calls: active = hit-call score of the fitted dose curve at least 0.9, where 1 is the maximum; inactive = score below 0.9.

Assay: CCTE_Shafer_MEA_acute_burst_percentage_mean: CCTE's Neural Acute Assay for Percentage of Spikes in a Burst, Shafer Lab (AID 2284017);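 for AC50: curve fitted for loss of signal so potency reflects decreased burst percentage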
Protocol: CCTE_Shafer_MEA_acute assay is conducted using Axion Biosystems 48 well microelectrode array (MEA) plates and Maestro recording system. Each well of the MEA plate contains a grid of 16 microelectrodes embedded in the culture surface. Electrically active cells, such as neurons, can be cultured over the electrodes, and electrical activity in these cells can be recorded extracellularly. The spontaneous firing of neurons is captured from each electrode on a microsecond timescale providing both temporally and spatially precise data. […] The CCTE_Shafer_MEA_acute assay uses primary cultures of rat cortical neurons. As these cultures mature over time, neural networks develop functional activity and form cohesive networks in which electrical activity can be highly coordinated. Baseline 40-minute recordings are made on days post-plating 13 or 15, followed by a secondary 40-minute recording after chemical exposure.CCTE_Shafer_MEA_acute_burst_percentage_mean is a component of the CCTE_Shafer_MEA_acute assay. It measures the percentage of spikes (action potential firing) in a single-electrode burst (temporally-clustered groups of spikes) as the number of spikes in bursts divided by the total number of spikes during a recording in a microelectrode array (MEA) using Axion Biosystems Maestro 768 channel amplifier with the AxIS adaptive spike detector. The average of the burst percentages across electrodes is calculated to report a well-level value. The recordings before and after chemical treatment are used to calculate a percent change in the mean burst percentage in each well.Data from the assay component CCTE_Shafer_MEA_acute_burst_percentage_mean was analyzed into 1 assay endpoint. This assay endpoint, CCTE_Shafer_MEA_acute_burst_percentage_mean, was analyzed in the negative analysis fitting direction relative to DMSO as the negative control and baseline of activity. Using a type of functional reporter, gain or loss-of-signal activity can be used to understand electrical activity.
Spontaneous activity in the cortical cultures was recorded using an Axion Biosystems Maestro 768 channel amplifier and Axion Integrated Studios (AxIS) v1.8 (or later) software. The amplifier recorded from all channels simultaneously (gain = 1200 x; sampling rate = 12.5 kHz/channel): raw signals were filtered with a Butterworth band-pass filter (300-5000 Hz), which filters out slower local field potentials leaving only fast potentials, i.e., "spikes", arising from extracellular currents associated with action potentials (Pine 2006; Wheeler and Nam 2011). On-line spike detection of filtered signals was conducted with the AxIS adaptive spike detector, using a threshold of 8x the root mean squared (rms) noise on each channel. Any electrodes with rms noise levels greater than 5 uV were grounded (e.g., no data were recorded). Once grounded, an electrode was grounded for the duration of the experiment. All recordings were conducted at 37 C. Wells were deemed usable if on the day of the exposure >/= 10 electrodes were active (defined as >/= 5 spikes/min). On DIV 13 or 15, a minimum of three wells from one cortical culture preparation were treated with each compound (0.03-40 uM). Prior to recording baseline activity, each mwMEA plate was placed in the Maestro at 37 C and allowed to sit for 20 min while firing rates stabilized. Baseline activity (40 min) was recorded before the addition of each compound. An additional 40 min of spontaneous activity was recorded in the presence of each compound. Changes in network parameters relative to baseline were assessed following compound treatment.
In the case of `O=C(c1ccc(O)cc1O)c1ccc(O)cc1O`, the outcome is reported as “inactive”.
In the case of `CCCCC(CC)CN1C(=O)C2C3C=CC(C3)C2C1=O` (centres undefined), the AC50 is reported as 36 µM (active).
For `CC(C)(c1ccc(O)cc1)c1ccc(O)cc1`, the AC50 was 28.6 µM (active).
For `CC1(C)C(C=C(Cl)Cl)C1C(=O)OCc1cccc(Oc2ccccc2)c1` (centres undefined), the AC50 was 20 µM (active).
For `CC(C)CCCCCCc1ccc(O)cc1`, the AC50 was 12.6 µM (active).
For `CCCN(CCC)c1c([N+](=O)[O-])cc(C(F)(F)F)c(N)c1[N+](=O)[O-]`, the outcome was “inactive”.
For `O=C(Nc1ccc([N+](=O)[O-])cc1Cl)c1cc(Cl)ccc1O`, the AC50 was 0.269 µM (active).
With `O=C(O)c1ccccc1` the outcome was “inactive”.
For `Cc1nn(C)c(Oc2ccccc2)c1C=NOCc1ccc(C(=O)OC(C)(C)C)cc1`, the AC50 was 3.26 µM (active).
In the case of `CC(C)(C)[C@@H](O)[C@@H](Cc1ccc(Cl)cc1)n1cncn1`, the outcome is reported as “inactive”.
In the case of `Oc1ccc(C(c2ccc(O)cc2)C(Cl)(Cl)Cl)cc1`, the AC50 is reported as 5.91 µM (active).
With `COC(=O)c1ccccc1C(=O)O` the outcome was “inactive”.
In the case of `OB(O)O`, the outcome is reported as “inactive”.
With `C=CCOC(Cn1ccnc1)c1ccc(Cl)cc1Cl` (centres undefined) the AC50 was 2.09 µM (active).
In the case of `CCNc1nc(N)nc(Cl)n1`, the outcome is reported as “inactive”.
In the case of `CSC(=O)c1cccc2nnsc12`, the outcome is reported as “inactive”.
With `O=C(c1ccccc1)C1CCCCC1` the AC50 was 20 µM (active).
In the case of `C#CCOC(=O)[C@@H](C)Oc1ccc(Oc2ncc(Cl)cc2F)cc1`, the outcome is reported as “inactive”.
With `N#CSCSc1nc2ccccc2s1` the AC50 was 25.5 µM (active).
